According to PubChem BioAssay:

Columns and labels:
[1] = tested on: Botulinum neurotoxin type F light chain protease (Clostridium botulinum); assay: Clostridium botulinum type F light chain protease inhibitors, microsphere substrate cleavage, validation (AID 588459); conditions: multiplex microsphere protease substrate cleavage assay, flow cytometry; at 10 µM; active compounds read high
[2] = biological target: Botulinum neurotoxin type A (Clostridium botulinum) (UniProt P0DPI0); assay: BoNT/A light chain protease inhibitors, biochemical, multiplex microsphere flow cytometry, validation set (AID 588460); conditions: at 10 µM, active compounds read high
Chain of Botulinum neurotoxin type A (Clostridium botulinum) (P0DPI0 whole entry, looked up): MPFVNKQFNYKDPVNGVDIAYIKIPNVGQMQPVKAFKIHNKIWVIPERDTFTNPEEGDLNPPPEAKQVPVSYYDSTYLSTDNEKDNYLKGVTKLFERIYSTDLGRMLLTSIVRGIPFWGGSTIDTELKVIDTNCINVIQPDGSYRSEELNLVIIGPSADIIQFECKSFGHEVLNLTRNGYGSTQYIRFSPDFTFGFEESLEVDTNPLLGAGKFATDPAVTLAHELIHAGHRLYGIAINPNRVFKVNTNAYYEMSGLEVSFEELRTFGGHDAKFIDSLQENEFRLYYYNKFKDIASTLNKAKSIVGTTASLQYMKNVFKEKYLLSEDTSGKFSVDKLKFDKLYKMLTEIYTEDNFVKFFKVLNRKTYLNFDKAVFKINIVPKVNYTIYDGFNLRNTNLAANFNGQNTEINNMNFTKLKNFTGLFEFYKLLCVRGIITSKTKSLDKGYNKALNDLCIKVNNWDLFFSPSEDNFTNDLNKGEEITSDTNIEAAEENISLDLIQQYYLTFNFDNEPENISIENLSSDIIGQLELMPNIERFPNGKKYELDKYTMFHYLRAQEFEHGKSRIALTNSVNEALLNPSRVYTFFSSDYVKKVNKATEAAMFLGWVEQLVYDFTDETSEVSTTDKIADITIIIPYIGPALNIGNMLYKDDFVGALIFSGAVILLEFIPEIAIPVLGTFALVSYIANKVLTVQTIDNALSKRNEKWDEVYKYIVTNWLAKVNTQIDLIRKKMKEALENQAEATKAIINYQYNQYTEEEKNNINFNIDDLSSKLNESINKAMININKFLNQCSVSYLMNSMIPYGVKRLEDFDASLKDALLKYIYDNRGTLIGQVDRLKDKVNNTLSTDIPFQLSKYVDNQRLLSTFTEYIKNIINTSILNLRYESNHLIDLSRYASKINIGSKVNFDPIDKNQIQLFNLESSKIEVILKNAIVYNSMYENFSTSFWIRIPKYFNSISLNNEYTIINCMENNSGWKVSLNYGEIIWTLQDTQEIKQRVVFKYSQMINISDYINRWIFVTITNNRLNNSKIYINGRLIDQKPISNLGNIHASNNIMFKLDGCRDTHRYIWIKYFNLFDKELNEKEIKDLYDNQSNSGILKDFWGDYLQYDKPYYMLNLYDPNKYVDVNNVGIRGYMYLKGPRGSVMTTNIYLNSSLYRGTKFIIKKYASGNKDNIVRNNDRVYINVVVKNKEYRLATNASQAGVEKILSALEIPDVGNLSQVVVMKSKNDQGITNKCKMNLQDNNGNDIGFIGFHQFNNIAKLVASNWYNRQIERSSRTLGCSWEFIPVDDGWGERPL

[3] = biological target: Lethal factor (Bacillus anthracis) (UniProt P15917); assay: Bacillus anthracis lethal factor inhibition, microsphere flow cytometry protease assay, validation at 10 µM (AID 588461); conditions: multiplex microsphere protease cleavage assay, active compounds read high
Chain of Lethal factor (Bacillus anthracis) (P15917 whole entry, looked up): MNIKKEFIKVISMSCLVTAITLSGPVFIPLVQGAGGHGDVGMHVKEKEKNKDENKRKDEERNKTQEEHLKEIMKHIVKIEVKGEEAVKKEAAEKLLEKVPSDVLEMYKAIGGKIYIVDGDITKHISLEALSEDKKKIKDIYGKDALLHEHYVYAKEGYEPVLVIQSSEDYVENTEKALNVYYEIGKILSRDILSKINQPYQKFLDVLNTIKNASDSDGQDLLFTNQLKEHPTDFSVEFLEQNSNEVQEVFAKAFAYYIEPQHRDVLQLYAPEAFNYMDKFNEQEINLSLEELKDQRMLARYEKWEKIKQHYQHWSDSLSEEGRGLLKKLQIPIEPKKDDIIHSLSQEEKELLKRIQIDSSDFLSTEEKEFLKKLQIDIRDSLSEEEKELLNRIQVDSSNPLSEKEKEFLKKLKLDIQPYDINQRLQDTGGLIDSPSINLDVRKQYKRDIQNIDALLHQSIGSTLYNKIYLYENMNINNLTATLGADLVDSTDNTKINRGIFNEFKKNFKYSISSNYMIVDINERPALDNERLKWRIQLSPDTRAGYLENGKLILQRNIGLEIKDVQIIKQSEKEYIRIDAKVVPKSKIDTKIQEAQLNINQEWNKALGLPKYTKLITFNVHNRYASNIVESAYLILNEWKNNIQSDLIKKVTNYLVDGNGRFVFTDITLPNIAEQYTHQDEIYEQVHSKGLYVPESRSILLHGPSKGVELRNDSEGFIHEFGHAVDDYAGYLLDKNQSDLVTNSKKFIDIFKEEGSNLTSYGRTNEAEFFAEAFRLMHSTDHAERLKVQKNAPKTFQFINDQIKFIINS

Measured: inhibition

COc1ccc(-c2coc3cc(O)cc(O)c3c2=O)cc1
inactive: [1] 0.3% | [2] -0.7% | [3] 0.1%

O=C(Nc1ccccc1)c1ccccc1CCc1ccccc1
inactive: [1] 0.9% | [2] -3.7% | [3] 3.9%

O=C(/C=C/c1ccc(F)cc1)N1CC[C@@]2(O)CCCC[C@H]2C1
inactive: [1] -2.9% | [2] -2.2% | [3] 5.2%

CCOc1ccc(CCn2c(-c3ccco3)nc3ccccc3c2=O)cc1OCC
inactive: [1] 3.5% | [2] -0.4% | [3] 11.4%

CCN(CCCCOC(=O)c1ccc(OC)c(OC)c1)C(C)Cc1ccc(OC)cc1 (stereo not drawn)
inactive: [1] -0.4% | [2] -2.7% | [3] -2.8%

Cc1nonc1CN(C)C(=O)c1ccc(OC2CCN(Cc3ccccn3)CC2)cc1
inactive: [1] 0% | [2] -1.4% | [3] -0.2%

OC(CCN1CCCCC1)(c1ccccc1)C1CCCCC1 (stereo not drawn)
inactive: [1] 3.1% | [2] 1% | [3] 1%

Cn1cc(C2N3CC4(C)CN2CC(C)(C3)C4=O)c2ccccc21 (stereo not drawn)
inactive: [1] 1% | [2] 1.7% | [3] -10.2%

CC(=O)OCC1OC(n2ccc(=O)[nH]c2=O)C(O)C1O (stereo not drawn)
inactive: [1] -0.4% | [2] 0.5% | [3] -5.3%

CC(NCCc1ccc(O)cc1)C(O)c1ccc(O)cc1 (stereo not drawn)
inactive: [1] 1.6% | [2] -0.5% | [3] -3.1%

N/C(=N\OC(=O)CCCOc1ccc(Cl)cc1Cl)c1ccccn1
inactive: [1] 4% | [2] -0.3% | [3] -0.4%
